Measurements published in PubChem BioAssay (NCI).
Compounds without any hit were thinned out: in the full panel of roughly 83,000, 20% have a hit.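 Interpretation: 100, growth as untreated; towards 0, rising growth inhibition; 0, no net growth; 0 to -100, cell death. Compounds scoring below 10 were considered active.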 Active and inactive are the calls of the source.

These compounds were tested on KM12 colon (assay: NCI-60 one-dose screen, 48 h (100 = growth as untreated, 0 = no growth, -100 = all killed)). Details: 10 µM unless noted.
For CCCCN1C(=O)/C(=c2\sc3n(c2=O)C2C(NN=3)N(CC)C(=O)N2CC)c2cccc(C)c21 (centres undefined), the growth was 33.3% (inactive). For Brc1cc(-c2cc(-c3ccc4c(c3)OC=CO4)[nH]n2)cs1, the growth was 64.2% (inactive). N#C/C(=C\c1cccc2c1OCO2)C(=O)Nc1sc2c(c1C#N)CCCC2 was tested, and the growth was 103% (inactive). CN1CCN(Cc2ccc(NC(=O)c3cncc(C#Cc4cnc5ccc(O[C@@H]6CCOC6)nn45)c3)cc2C(F)(F)F)CC1 was tested, and the growth was -82.4% (active). In the case of CCN(CC)CCOc1ccc(C(=C(C)c2ccc(OC)cc2)c2ccc(OCCN(CC)CC)cc2)cc1, the growth is reported as 14.7% (inactive). In the case of O=c1nc(Nc2ccc([N+](=O)[O-])cc2O)sc2ccccc12, the growth is reported as 23.9% (inactive). For O=C(CCCCCCNC(=O)c1csc(Br)n1)NO, the growth was 56.8% (inactive). For COC(=O)[C@@H](Cc1c[nH]c2ccccc12)NC(=O)CCCCOc1cc(O)c2c(=O)cc(-c3ccccc3)oc2c1, the growth was 95.3% (inactive). Clc1cccc(/C=N/Nc2nc(N/N=C/c3cccc(Cl)c3)nc(N3CCCCC3)n2)c1 was tested, and the growth was 91.1% (inactive). With COC(=O)c1ccc(NC2=C(Cl)C(=O)C(C)=C(C)C2=O)cc1 the growth was 6.69% (active). With O=C(CSc1nnc(-c2ccc(Cl)cc2)n1-c1ccccc1)Nc1ccccc1Cl the growth was 80% (inactive). For CN(C)CCNc1ccc2ncc(C#Cc3cncc(C(=O)Nc4ccc(CN5CCN(C)CC5)c(C(F)(F)F)c4)c3)n2n1, the growth was -8.42% (active). In the case of Cc1cc(=O)oc2cc(OCCCOc3ccc(/C=C/C(=O)Nc4ccc(Br)cc4)cc3)ccc12, the growth is reported as 88.6% (inactive). With CC(=O)OC[C@@]12Oc3c(cccc3-c3ccc(O)c4c3O[C@]3(COC(C)=O)C(=C4O)C(=O)C[C@H](C)[C@@H]3OC(C)=O)C(O)=C1C(=O)C[C@H](C)[C@@H]2OC(C)=O the growth was 8.74% (active). With COc1ccc(/C=N/NC(=O)CSc2nc(-c3cnccn3)cc(-c3cccs3)c2C#N)cc1OC the growth was 51.4% (inactive). O=c1c2cc(-c3ccc(F)cc3F)ccc2n(O)c(=O)n1-c1cccc(C(F)(F)F)c1 was tested, and the growth was 7.94% (active). For C#C[C@]1(O)CC[C@H]2[C@@H]3CC=C4c5sc(Nc6ncccc6C)nc5CC[C@]4(C)[C@H]3CC[C@@]21C, the growth was 3.23% (active). In the case of CCCCCc1ccc(S(=O)(=O)Nc2cc(-c3csc(N)n3)ccc2OC)cc1, the growth is reported as 99.6% (inactive). With O=c1oc2ccc(-c3ccc(F)cc3F)cc2c(=O)n1-c1ccc(Br)cc1F the growth was 61.4% (inactive).
